Results as given in PubChem BioAssay (NCI).
Where “and” joins values, the source holds several entries; their conditions need not be identical. Equal values may be shown once. This is part of a sample that, as a whole, favours compounds with a hit. Of some 83,000 tested, about 20% had one in any assay.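 Assay: single dose, 48 h. Readout: percent growth (0 = no net growth; negative = cell death). Active: <10.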 Unmarked numbers belong to inactive results. Calls of active or inactive are those of the source.

tested on: MDA-MB-231 breast; assay: NCI-60 one-dose screen, 48 h (100 = growth as untreated, 0 = no growth, -100 = all killed); settings: 10 µM unless noted

Row | SMILES | growth
1 | O=c1ccc(Cn2c(C(F)(F)F)cc3c(Cl)ncnc32)c[nH]1 | 52.6%
2 | CC[C@]12C=CCN3CC[C@]4(C(=C(C(=O)OC)C1)Nc1cc(OC)c([C@@H]5[C@H]6O[C@H]6[C@@]6(CC)CC(C(=O)OC)=C7Nc8cc(O)ccc8[C@@]78CCN5[C@@H]68)cc14)[C@@H]32 | -54.2% (active)
3 | COc1ccc2[nH]cc(-c3cc4nc(-c5cn(C)c6ncccc56)cc(N)n4n3)c2c1 | -58.4% (active)
4 | COc1ccc2[nH]c(=O)cc(-n3ncc(C(=O)/C=C/c4cc(OC)c(OC)c(OC)c4)c3C)c2c1 | 1.48% (active)
5 | COc1ccc(/C=C/c2nc3ccccc3n3c(-c4cccc([N+](=O)[O-])c4)nnc23)cc1 | 1.23% (active)
6 | O=C(Nc1ccc(Cl)c(C(F)(F)F)c1)N1CCN(c2cc(-c3cn(-c4ccccc4)nc3-c3cccc(O)c3)ccn2)CC1 | -48.6% (active)
7 | O=C1Nc2ccccc2/C1=C/C(=O)c1cc2ccccc2oc1=O | 97.6%
8 | CN1CCN(C(=O)Oc2cc3c(c4ccccc24)[C@H](CCl)CN3C(=O)c2cc3cc(OCCCN4CCC4)ccc3[nH]2)[C@H]2CSSC[C@H]21 | -14.8% (active)
9 | NS(=O)(=O)c1ccc(Nc2nc(N/N=C/c3cc(Br)c(O)c(Br)c3)nc(Nc3ccccc3)n2)cc1 | -0.169% (active)
10 | COc1ccc2c(c1)C(Sc1ccc(Cl)cc1)c1c(nc(N)c(C#N)c1N)O2 (configuration not stated) | 56.4%
11 | CS(=O)(=O)Nc1cccc(-n2c(COc3ccc(OC(F)(F)F)cc3)nc3ccccc32)c1 | 92.4% and 110%
12 | OCCn1cc(-c2nc3ccc4[nH]ncc4c3c3c2CCCC3)cn1 | 54.9%
13 | Cn1cc(-c2cc(N)n3nc(-c4c[nH]c5ccc(F)cc45)cc3n2)c2cccnc21 | -85.9% (active)
14 | COc1ccc2c(c1)N=c1c-2cc2c(O)[nH]c(=S)n2c1=O | 42.1%
15 | O=C(NN1C(=O)/C(=C/C=C/c2ccc([N+](=O)[O-])o2)SC1=S)c1ccncc1 | -96.5% (active)
16 | Cn1cc(-c2cc(N)n3nc(-c4c[nH]c5ccccc45)cc3n2)c2cc(Br)ccc21 | -89.3% (active)
17 | Cn1cc(-c2cc(N)n3nc(-c4c[nH]c5ccccc45)cc3n2)c2ccccc21 | -89.8% (active)
18 | O=C1c2cccc3c(N4CCN(c5ccccc5)CC4)ccc(c23)C(=O)N1c1cccc(-c2nn(-c3ccccc3)cc2-c2nc3ccccc3s2)c1 | 95.1%
19 | O=C(c1ccc(O)cc1)C1[C@H](c2ccccc2Br)[C@@H](c2ccccc2)NC12C(=O)Nc1ccccc12 (some centres not stated) | 41%

Row | SMILES | growth
20 | COc1ccc(-c2cc(C(=O)N=Nc3c(O)[nH]c4ccc(Cl)cc34)c3ccccc3n2)cc1 | -44.2% (active)
21 | CC(C)(C)OC(=O)N1CCC2(CC1)Oc1ccccc1[C@H]1CC(c3ccc(Br)cc3)=NN12 | 63%
22 | Cc1cc(C(NC(=O)CCCCCNc2cccc3c2C(=O)N(C2CCC(=O)CC2=O)C3=O)c2cccc(N(C)C)c2)c(O)c2ncccc12 (configuration not stated) | -22.2% (active)
23 | O=C(c1ccc(O)cc1)C1[C@H](c2ccc(Cl)cc2)[C@@H](c2ccccc2)NC12C(=O)Nc1ccc(Br)cc12 (some centres not stated) | -79.4% (active)
24 | Cc1ccc(C(=O)C[n+]2cccc3c4ccccc4ccc32)cc1 | 24.2%
25 | C#CCN(C)CCCOc1ccc(N(CC)C(=O)c2cc(C(C)C)c(O)cc2O)cc1Cl | -45.3% (active)
26 | O=C(OCCOCCO)N(c1cccc(Br)c1)c1nc(SCCN2CCOCC2)nc2c1cnn2CC(Cl)c1ccc(Br)cc1 (configuration not stated) | 1.49% (active)
27 | COc1ccc(-c2nc3ccc(-c4nnc(SCC(=O)Nc5ccc(/C(C)=N\O)cc5)o4)cc3[nH]2)cc1 | 56%
28 | Clc1ccc2c(NCCNC34CC5CC(CC(C5)C3)C4)ccnc2c1 | -72.1% (active)
29 | CCOc1ccc(-c2cc(-c3cc(C(C)C)c(O)cc3C)nn2-c2ccc(S(N)(=O)=O)cc2)cc1 | 37.5%
30 | Cc1ccc(N=Nc2c(N)nn3c(-c4cc5cc(Br)ccc5oc4=O)ccnc23)cc1 | -11.1% (active)
31 | COc1ccc(SC2c3cc(OC)ccc3Oc3nc(N)c(C#N)c(N)c32)cc1 (configuration not stated) | 82.1%
32 | O=C1Nc2ccc(F)cc2/C1=C/C(=O)c1cc2ccccc2oc1=O | 91.8%
33 | COc1ccc2[nH]cc(-c3cc(N)n4nc(-c5c[nH]c6ccccc56)cc4n3)c2c1 | -69.9% (active)
34 | O=C1Nc2cc(-c3ccc(NS(=O)(=O)c4ccc(F)c(Cl)c4)cc3)ccc2/C1=C/c1ccc[nH]1 | -6.71% (active)
35 | CCOC(=O)/C(F)=C/C1CC1C1CCN(C(=O)OC(C)(C)C)CC1 (configuration not stated) | 99.3%
36 | CN1CCN(CCS(=O)(=O)Nc2cc(-c3ccc4ncnc(Nc5ccc(F)c(Cl)c5)c4c3)cnc2Cl)CC1 | -41.3% (active)
37 | N#Cc1cc(-c2ccc3ncnc(N4CCc5cc(F)c(Cl)cc54)c3c2)cnc1N | 28.7%
